Results: paper PMC7819943, “Rice protein-binding microarrays: a tool to detect cis-acting elements near promoter regions in rice”
Whole data set: some 35,000 sequences, median “fluorescence intensity (a.u.)” near 10,000, cut for the highest 2% near 52,000. The sample holds the highest values, similar sequences and a random draw of the others, so the mix is not that of the screen.

Target: T1, OsWOX13 (Oryza sativa, UniProt Q5QMM3 1-267)
T1 sequence: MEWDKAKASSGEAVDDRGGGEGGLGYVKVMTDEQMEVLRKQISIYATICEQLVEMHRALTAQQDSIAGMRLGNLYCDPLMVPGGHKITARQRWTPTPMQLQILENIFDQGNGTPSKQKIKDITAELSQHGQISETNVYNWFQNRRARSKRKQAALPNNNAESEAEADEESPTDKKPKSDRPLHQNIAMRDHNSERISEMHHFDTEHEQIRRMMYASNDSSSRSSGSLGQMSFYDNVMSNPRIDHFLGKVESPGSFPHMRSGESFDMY
Experiment: protein-binding microarray (RPBM); PBS, 2% BSA, 51.3 ng/ul salmon testes DNA, 50 uM zinc acetate, 200 nM TF, 25 C, 1 h; high values mean tight binding
Conditions: protein: recombinant; tags: N-terminal polyhistidine and DsRed monomer fusion (pET32a); label: CyDye5-dUTP incorporated in the synthesized complementary strand; 3' TTTTT single-stranded linker to array surface; dsDNA, one strand shown
Procedure, shortened: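 Per-feature fluorescence intensity (arbitrary units), read on an Axon 4000B scanner, is the binding signal. Transcription factors carrying an N-terminal polyhistidine tag and DsRed fusion were expressed in E. coli BL21-CodonPlus and purified on Ni–NTA. A custom Agilent array, made double-stranded by primer extension with Cy5-dUTP and blocked with 2% BSA, was incubated with 200 nM protein in PBS, 2% BSA, salmon testes DNA and 50 µM zinc acetate at 25 °C for 1 h and then washed.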

Sequence	binding signal
CAATGATTGGACTAAAGAAAATGCTAATATTAATGGTATGCGGAGTCACCTAGTGCAG	52300 fluorescence intensity (a.u.)
CGATTTCTTGTTTAATTACTAATCAATTTCATACATTCATCGGAGTCACCTAGTGCAG	13400 fluorescence intensity (a.u.)
AGAGACAGCGAATCAATTAGCCAATGCTAATAATTTATAACGGAGTCACCTAGTGCAG	8160 fluorescence intensity (a.u.)
TCTAATTGAAATTATTGTGTTTATGTATAAAGACAAATACCGGAGTCACCTAGTGCAG	24900 fluorescence intensity (a.u.)
CAATGACTGATTACTGTGTTGATAGAATTTCATATACATTCGGAGTCACCTAGTGCAG	34300 fluorescence intensity (a.u.)
GCACAATCATGCTACTAATTACCCTTTTCAACCTATAAATCGGAGTCACCTAGTGCAG	11200 fluorescence intensity (a.u.)
GAGTAATATTCAACATTTTGATTAGAGGTTAACCGGTGTACGGAGTCACCTAGTGCAG	5370 fluorescence intensity (a.u.)
TCCTGATTGTTCACAATTGTGCTAGTTCAAACAAGGCAAACGGAGTCACCTAGTGCAG	24800 fluorescence intensity (a.u.)
CATAATTACCAGACATGTTAAATTTAATATATGGATGTATCGGAGTCACCTAGTGCAG	40800 fluorescence intensity (a.u.)
TGCCACTCAAGTACAATTATTCCCATTAATTCGCTCCATTCGGAGTCACCTAGTGCAG	5600 fluorescence intensity (a.u.)
CGTGATTAGAATCCATCTCCGACCGACCGCACATACAAAGCGGAGTCACCTAGTGCAG	43300 fluorescence intensity (a.u.)
AATCCTCTTAATTATTATTAGCGGTTCGTCCTATGATCTTCGGAGTCACCTAGTGCAG	7080 fluorescence intensity (a.u.)
TAGATAGATAGAAGATAATAGAAGATAGATAATAGAAGATCGGAGTCACCTAGTGCAG	10200 fluorescence intensity (a.u.)
TGAGTAAATGTGTTGTTGTTAATTGCTATATGTACAGTTGCGGAGTCACCTAGTGCAG	5280 fluorescence intensity (a.u.)
TTGATTGACTAAACTGTCACGTCAGCGTCATATTGACGAACGGAGTCACCTAGTGCAG	54900 fluorescence intensity (a.u.)
ATTATTTGATTGTGGTTTAATTGTTGGTGCAACAGGGTTACGGAGTCACCTAGTGCAG	47900 fluorescence intensity (a.u.)
CATTGGAATTGATGATCACATTATACATGGATTTGACCCACGGAGTCACCTAGTGCAG	30600 fluorescence intensity (a.u.)
TGCTAATGATGGATTAATTAAGCTTAATAAATTCATCTCGCGGAGTCACCTAGTGCAG	53700 fluorescence intensity (a.u.)
TTAATTAACTCAGCTTCTAGTTCATATGACTCTTGCTAATCGGAGTCACCTAGTGCAG	8400 fluorescence intensity (a.u.)
GGATTTGATCGATTGGATTTCGATTTGGCCCGCGATTTGGCGGAGTCACCTAGTGCAG	4010 fluorescence intensity (a.u.)
CTAATTGGCAAATTAAACAAAGAAGAAGAGGAAAGGAAGGCGGAGTCACCTAGTGCAG	44700 fluorescence intensity (a.u.)

Sequence	binding signal
CAATAATTGAGTGATTTGGCCCAGTCCAGGAACTAGTAAGCGGAGTCACCTAGTGCAG	56100 fluorescence intensity (a.u.)
TCCTGTAACAGAATTGGAAAACCCAATCTGGCGACGGCTGCGGAGTCACCTAGTGCAG	9790 fluorescence intensity (a.u.)
CATGGACAACAATCATTGCCTGTTACGCGCAAAGTTCTCGCGGAGTCACCTAGTGCAG	8490 fluorescence intensity (a.u.)
TTTGTGATTAAGCTCTTGGTCTCGTCTCCGCGAGCTCAGCCGGAGTCACCTAGTGCAG	5540 fluorescence intensity (a.u.)
CAAAACAGACATAATCTTGTTGGACAGACGTAGCCATGAACGGAGTCACCTAGTGCAG	12500 fluorescence intensity (a.u.)
ACCCATCACTAATCAGTAATCACAGTATTACTATTAAATTCGGAGTCACCTAGTGCAG	9220 fluorescence intensity (a.u.)
GTCATTTTAATTGCAAATGCTTTTATATGTTGTTTCTTTCCGGAGTCACCTAGTGCAG	6630 fluorescence intensity (a.u.)
TTAATTAATTAATTTTCTTCCTAAACATATCCGCTAATCCCGGAGTCACCTAGTGCAG	53500 fluorescence intensity (a.u.)
CTGTATATTGATTGATTGGTTATTCGCAAGAAACATGACTCGGAGTCACCTAGTGCAG	65100 fluorescence intensity (a.u.)
TCTAATTAATTTGTCATTAGCAAATGTTTATTGTAGCATCCGGAGTCACCTAGTGCAG	58400 fluorescence intensity (a.u.)
TGCTTGCTTGCTTGGTTTGATTGGTGGAGGTGGGAGGAGTCGGAGTCACCTAGTGCAG	3920 fluorescence intensity (a.u.)
ATTAATTACGCGCTAATCGTTGCTCCGTTTTCCGTGCAAACGGAGTCACCTAGTGCAG	11400 fluorescence intensity (a.u.)
AGCTCTATAATTTTACAATTTAAAATTATATTATATAAAGCGGAGTCACCTAGTGCAG	20400 fluorescence intensity (a.u.)
ATATGATAATAATTATTTAAAGAAATAAATTTATTTTGGACGGAGTCACCTAGTGCAG	28700 fluorescence intensity (a.u.)
GTAAAAGTTAATTGATTTGTTTATACCCTCAAATAGCCATCGGAGTCACCTAGTGCAG	58700 fluorescence intensity (a.u.)
ATTGCGTGCTTGATTAATTAGTTTCTACCAACAATTTCTCCGGAGTCACCTAGTGCAG	8110 fluorescence intensity (a.u.)
TTAGTGCTTAAATGATTAATCTATGGTCTAAATTATCTTTCGGAGTCACCTAGTGCAG	7610 fluorescence intensity (a.u.)
AAGCAAATCTCTAGATAGATAGATAGATGGATGGATGGATCGGAGTCACCTAGTGCAG	10800 fluorescence intensity (a.u.)
CCTTAATTAATTAATTTCTAGATCTCAAGAGGGCAACAGACGGAGTCACCTAGTGCAG	57200 fluorescence intensity (a.u.)
ATATGATTAAACTCAAGTATAGTTGAGGGACGTAAATTGGCGGAGTCACCTAGTGCAG	19700 fluorescence intensity (a.u.)
AAACTTTAATTTATCAACCATAAAAGAAACAATTAGAAGGCGGAGTCACCTAGTGCAG	6940 fluorescence intensity (a.u.)
